Each structure is given as a SMILES string. Activity calls are given as the source filed them. How the source made its calls: active means hit-call score of the fitted dose curve at least 0.9, where 1 is the maximum; inactive means score below 0.9.

Holding throughout (settings): mRNA level, 48 h; actives raise or lower the signal
Read-out in assay [1]: Alkaline Phosphatase, Placental (ALPP) gene, ALPP (gene 250)
The experiment in a line: LTEA_HepaRG_ALPP: Life Technologies and Expression Analysis (LTEA) Assay for Alkaline Phosphatase, Placental (ALPP) gene using HepaRG (AID 2283468).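 On AC50: differentiated human HepaRG liver cells in serum-free induction medium.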 In a few lines: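 ALPP transcript level, measured by qRT-PCR and normalized to three housekeeping genes (ACTB, GAPDH, POLR2A), after 48 h dosing of differentiated HepaRG in serum-free induction medium. Top concentration 100 uM with half-log dilutions (8 points, 0.5% DMSO, duplicates); bidirectional fitting relative to DMSO.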

Read-out in assay [2]: Bcl-2 (BAD) gene, BAD (gene 572)
The experiment in a line: LTEA_HepaRG_BAD: Life Technologies and Expression Analysis (LTEA) Assay for Bcl-2 (BAD) gene using HepaRG (AID 2283469). An outline of the steps: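 Read-out: qRT-PCR of BAD mRNA, normalized to three housekeeping genes. Human HepaRG cultures got 48 h chemical exposure in 0.5% DMSO, duplicate eight-point half-log series topping at 100 uM. Gain or loss of signal fitted versus DMSO vehicle.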

Read-out in assay [3]: Bcl-2 (BAX) gene, BAX (gene 581)
The experiment in a line: LTEA_HepaRG_BAX: Life Technologies and Expression Analysis (LTEA) Assay for Bcl-2 (BAX) gene using HepaRG (AID 2283470). An outline of the steps:
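Cells were thawed, plated for 48 h, moved to serum-free induction medium and dosed for 48 h (highest concentration 100 uM, half-log steps, 0.5% DMSO). Total RNA was then analysed for BAX expression by qRT-PCR.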

Read-out in assay [4]: adenosine kinase (ADK) gene, ADK (gene 132)
The experiment in a line: LTEA_HepaRG_ADK: Life Technologies and Expression Analysis (LTEA) Assay for adenosine kinase (ADK) gene using HepaRG (AID 2283471). In a few lines:
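ADK expression quantified by qRT-PCR, normalised to three housekeeping genes, after 48 h exposure of HepaRG cells to eight concentrations (top 100 uM, half-log steps, duplicate, 0.5% DMSO). Up- or down-regulation fitted relative to vehicle.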

Read-out in assay [5]: Alpha-fetoprotein (AFP) gene, AFP (gene 174)
The experiment in a line: LTEA_HepaRG_AFP: Life Technologies and Expression Analysis (LTEA) Assay for Alpha-fetoprotein (AFP) gene using HepaRG (AID 2283472). An outline of the steps:
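Chemicals were tested on differentiated HepaRG cells for 48 hours at eight concentrations up to 100 uM, with 0.5% DMSO as vehicle. AFP expression was then quantified by qRT-PCR and analyzed for gain or loss relative to DMSO.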

Read-out in the next assay: BCL2L11 (gene 10018)
The experiment in a line: LTEA_HepaRG_BCL2L11: Life Technologies and Expression Analysis (LTEA) Assay for Bcl-2 (BCL2L11) gene using HepaRG (AID 2283473). An outline of the steps:
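BCL2L11 transcript levels are measured by Fluidigm qRT-PCR, normalized to three housekeeping genes. HepaRG cultures were plated 48 h, then treated 48 h with test chemical (top 100 uM, half-log, 0.5% DMSO vehicle); curves were fitted bidirectionally against DMSO.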

Read-out in assay [6]: Apoptosis regulator Bcl-2 (Homo sapiens) (UniProt P10415)
The experiment in a line: LTEA_HepaRG_BCL2: Life Technologies and Expression Analysis (LTEA) Assay for Bcl-2 gene using HepaRG (AID 2283475). In a few lines: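 Plated human HepaRG cells are exposed to test chemicals for 48 h across eight concentrations from 100 uM downward in half-log steps (0.5% DMSO). BCL2 expression is then measured by qRT-PCR with housekeeping normalisation and fitted bidirectionally against vehicle.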

Read-out in assay [7]: Bcl-2 (BID) gene, BID (gene 637)
The experiment in a line: LTEA_HepaRG_BID: Life Technologies and Expression Analysis (LTEA) Assay for Bcl-2 (BID) gene using HepaRG (AID 2283476). In a few lines:
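Cells are plated, cultured 48 h, switched to serum-free induction medium, then dosed 48 h (100 uM top, half-log steps, 0.5% DMSO). RNA is isolated and BID expression read by qRT-PCR.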

Read-out in a further assay: Caspase-3 (Homo sapiens) (UniProt P42574)
The experiment in a line: LTEA_HepaRG_CASP3: Life Technologies and Expression Analysis (LTEA) Assay for cysteine-aspartic acid protease (CASP3) using HepaRG (AID 2283477). An outline of the steps:
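Expression of CASP3 was quantified by TaqMan qRT-PCR against three housekeeping genes (ACTB, GAPDH, POLR2A), bidirectionally versus 0.5% DMSO. HepaRG cultures received compounds in duplicate, top 100 uM with half-log steps, for 48 h in serum-free induction medium.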

Read-out in assay [8]: Cytochrome P450 (CYP24A1), CYP24A1 (gene 1591)
The experiment in a line: LTEA_HepaRG_CYP24A1: Life Technologies and Expression Analysis (LTEA) Assay for Cytochrome P450 (CYP24A1) using HepaRG (AID 2283478). An outline of the steps: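 mRNA of CYP24A1 quantified by TaqMan qRT-PCR (ACTB/GAPDH/POLR2A normalization) after 48 h chemical exposure of HepaRG cells, top concentration 100 uM, half-log steps, 0.5% DMSO vehicle, duplicates. Curves fitted bidirectionally against DMSO baseline.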

Read-out in assay [9]: Cytochrome P450 (CYP1A2), CYP1A2 (gene 1544)
The experiment in a line: LTEA_HepaRG_CYP1A2: Life Technologies and Expression Analysis (LTEA) Assay for Cytochrome P450 (CYP1A2) using HepaRG (AID 2283479). An outline of the steps:
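CYP1A2 transcript measured by TaqMan qRT-PCR against three housekeeping genes after 48-hour chemical exposure of HepaRG cells. Eight-point half-log series topping at 100 uM in 0.5% DMSO, duplicates; gain or loss fitted relative to vehicle.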

Read-out in assay [10]: cysteine-aspartic acid protease (CASP8), CASP8 (gene 841)
The experiment in a line: LTEA_HepaRG_CASP8: Life Technologies and Expression Analysis (LTEA) Assay for cysteine-aspartic acid protease (CASP8) using HepaRG (AID 2283480). An outline of the steps:
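CASP8 transcript measured by TaqMan qRT-PCR with ACTB/GAPDH/POLR2A normalization, after 48 h chemical exposure of HepaRG cells in serum-free induction medium. Eight concentrations, top 100 uM, half-log steps, 0.5% DMSO vehicle; fits in both directions versus DMSO.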

Read-out in assay [11]: Cytochrome P450 (CYP2B6), CYP2B6 (gene 1555)
The experiment in a line: LTEA_HepaRG_CYP2B6: Life Technologies and Expression Analysis (LTEA) Assay for Cytochrome P450 (CYP2B6) using HepaRG (AID 2283481). In a few lines:
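CYP2B6 transcript level quantified by qRT-PCR against three housekeeping genes, fitted bidirectionally relative to DMSO. HepaRG cultures received chemicals for 48 h, 8-point half-log series from 100 uM in 0.5% DMSO, duplicate wells, serum-free induction medium.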

Read-out in assay [12]: Cytochrome P450 2C19 (Homo sapiens) (UniProt P33261)
The experiment in a line: LTEA_HepaRG_CYP2C19: Life Technologies and Expression Analysis (LTEA) Assay for CYP2C19 using HepaRG (AID 2283482). In a few lines: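 CYP2C19 transcript levels by qRT-PCR, normalized to three housekeeping genes, in HepaRG cells after 48 h chemical exposure. Eight-point half-log series topping at 100 uM, 0.5% DMSO vehicle. Increases and decreases both fitted against DMSO.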

Read-out in another assay: CYP2C8 (gene 1558)
The experiment in a line: LTEA_HepaRG_CYP2C8: Life Technologies and Expression Analysis (LTEA) Assay for CYP2C8 using HepaRG (AID 2283483). An outline of the steps:
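CYP2C8 expression measured by TaqMan qRT-PCR and normalized to three housekeeping genes. HepaRG cultures were treated for 48 h with an eight-point half-log series topping at 100 uM, vehicle 0.5% DMSO, duplicates; fitted both directions against DMSO.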

Read-out in another assay: CYP2C9 (gene 1559)
The experiment in a line: LTEA_HepaRG_CYP2C9: Life Technologies and Expression Analysis (LTEA) Assay for CYP2C9 using HepaRG (AID 2283484). An outline of the steps:
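CYP2C9 transcript level, quantified by TaqMan qRT-PCR against three housekeeping genes, was fitted bidirectionally relative to 0.5% DMSO. HepaRG cultures were treated 48 h, in duplicate, at eight half-log concentrations topping at 100 uM.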

Read-out in a further assay: CYP2E1 (gene 1571)
The experiment in a line: LTEA_HepaRG_CYP2E1: Life Technologies and Expression Analysis (LTEA) Assay for CYP2E1 using HepaRG (AID 2283485). In a few lines: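 Readout is qRT-PCR of CYP2E1 mRNA, normalized to three housekeeping genes and fitted bidirectionally against 0.5% DMSO. HepaRG cells were dosed 48 h at eight concentrations, highest 100 uM with half-log dilutions.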

Read-out in a further assay: CYP4A11 (gene 1579)
The experiment in a line: LTEA_HepaRG_CYP4A11: Life Technologies and Expression Analysis (LTEA) Assay for CYP4A11 using HepaRG (AID 2283486). An outline of the steps:
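Readout is CYP4A11 transcript level by qRT-PCR, normalized to three housekeeping genes and fitted bidirectionally against 0.5% DMSO. Human HepaRG cells were treated 48 h, in duplicate, with an 8-point half-log series topping at 100 uM.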

Read-out in assay [13]: Cytochrome P450 3A4 (Homo sapiens) (UniProt P08684)
The experiment in a line: LTEA_HepaRG_CYP3A4: Life Technologies and Expression Analysis (LTEA) Assay for CYP3A4 using HepaRG (AID 2283487). An outline of the steps: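 Differentiated HepaRG cells, plated 48 h, then dosed 48 h in serum-free induction medium with 0.5% DMSO, 8 half-log concentrations up to 100 uM, duplicate. CYP3A4 mRNA by qRT-PCR, normalized to ACTB/GAPDH/POLR2A; bidirectional fit versus DMSO.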

Apoptosis regulator Bcl-2 (Homo sapiens), sequence (P10415 whole entry, looked up): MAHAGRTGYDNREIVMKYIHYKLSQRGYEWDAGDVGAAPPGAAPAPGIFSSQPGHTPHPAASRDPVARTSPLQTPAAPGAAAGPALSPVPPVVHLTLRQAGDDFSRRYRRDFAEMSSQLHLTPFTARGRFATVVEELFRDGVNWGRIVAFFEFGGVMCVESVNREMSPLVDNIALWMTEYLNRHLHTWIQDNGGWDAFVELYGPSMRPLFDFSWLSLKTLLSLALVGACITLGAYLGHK
Caspase-3 (Homo sapiens), sequence (P42574 whole entry, looked up): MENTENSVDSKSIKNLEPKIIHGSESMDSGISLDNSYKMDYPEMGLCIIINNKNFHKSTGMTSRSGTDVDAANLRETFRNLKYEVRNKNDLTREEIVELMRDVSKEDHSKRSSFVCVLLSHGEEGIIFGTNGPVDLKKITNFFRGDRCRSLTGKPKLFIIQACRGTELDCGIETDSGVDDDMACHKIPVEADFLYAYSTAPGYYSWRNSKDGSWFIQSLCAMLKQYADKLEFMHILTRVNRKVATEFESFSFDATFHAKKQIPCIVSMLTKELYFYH
Cytochrome P450 2C19 (Homo sapiens), sequence (P33261 whole entry, looked up): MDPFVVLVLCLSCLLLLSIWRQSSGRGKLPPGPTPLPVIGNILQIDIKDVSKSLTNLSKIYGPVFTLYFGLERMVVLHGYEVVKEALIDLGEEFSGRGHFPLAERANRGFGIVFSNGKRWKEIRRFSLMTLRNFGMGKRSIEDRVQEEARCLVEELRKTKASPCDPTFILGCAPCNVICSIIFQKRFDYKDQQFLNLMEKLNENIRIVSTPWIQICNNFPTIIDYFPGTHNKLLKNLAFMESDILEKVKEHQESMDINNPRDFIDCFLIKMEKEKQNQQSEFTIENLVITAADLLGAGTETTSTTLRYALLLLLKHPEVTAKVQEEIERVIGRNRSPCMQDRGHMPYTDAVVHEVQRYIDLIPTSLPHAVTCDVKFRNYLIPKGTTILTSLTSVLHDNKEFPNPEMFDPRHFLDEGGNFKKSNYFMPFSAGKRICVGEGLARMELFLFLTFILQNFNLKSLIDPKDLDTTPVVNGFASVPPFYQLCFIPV
Cytochrome P450 3A4 (Homo sapiens), sequence (P08684 whole entry, looked up): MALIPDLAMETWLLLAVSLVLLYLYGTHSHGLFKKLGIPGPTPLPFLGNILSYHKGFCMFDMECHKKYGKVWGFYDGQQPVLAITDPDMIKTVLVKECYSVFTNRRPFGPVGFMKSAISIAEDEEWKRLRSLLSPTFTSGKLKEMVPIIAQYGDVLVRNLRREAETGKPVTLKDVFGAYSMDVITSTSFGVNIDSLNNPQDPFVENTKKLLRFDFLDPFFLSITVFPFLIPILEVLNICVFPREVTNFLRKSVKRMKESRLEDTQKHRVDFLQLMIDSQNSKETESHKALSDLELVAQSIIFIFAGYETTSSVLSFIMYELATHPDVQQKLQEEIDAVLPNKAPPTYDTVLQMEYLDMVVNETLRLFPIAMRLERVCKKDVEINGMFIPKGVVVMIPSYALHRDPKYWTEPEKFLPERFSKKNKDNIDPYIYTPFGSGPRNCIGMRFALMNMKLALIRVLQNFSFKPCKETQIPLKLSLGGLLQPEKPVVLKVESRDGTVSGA

With `CC(Oc1ccc(Cl)cc1Cl)C(=O)O` (stereo not given), the molecule was called inactive (in [1]; in [2]; in assay [3]; in assay [4]; in assay [5]; in the assay with BCL2L11 (gene 10018)). Besides, the molecule was classed as inactive (in [6]; in assay [7]; with Caspase-3 (Homo sapiens); in [8]; in [9]; in assay [10]). The result (in [11]; in assay [12]; with CYP2C8 (gene 1558); with CYP2C9 (gene 1559); in the assay with CYP2E1 (gene 1571); in assay [13]) was inactive. For the same molecule, the half-maximal activity concentration (AC50) in the assay with CYP4A11 (gene 1579) was 71.5 µM (active).
For `COC(=O)C(C)Oc1ccc(Oc2ccc(Cl)cc2Cl)cc1` (stereo not given), the molecule was called inactive (in assay [1]; in [2]; in [3]; in assay [4]; in the assay with BCL2L11 (gene 10018); in assay [7]). The molecule was classed as inactive (with Caspase-3 (Homo sapiens); in assay [8]; in assay [9]; in assay [10]; in assay [11]; with CYP2C8 (gene 1558)). Moreover, the call (with CYP2C9 (gene 1559); in assay [13]) was inactive. Besides, the AC50 in assay [5] is 79.6 µM (active); in assay [6], 50 µM (active); in [12], 29.4 µM (active); with CYP2E1 (gene 1571) it was 50 µM (active); with CYP4A11 (gene 1579) it was 12.7 µM (active).
For the molecule `OC(c1ccc(Cl)cc1)(c1cncnc1)c1ccccc1Cl` (stereo not given), the concentration at half-maximal activity (AC50) in assay [1] is 61.5 µM (active); in assay [3] it was 66.4 µM (active); in assay [5], 80 µM (active); in assay [6] it was 75.1 µM (active); in assay [9], 86.6 µM (active); in assay [10], 50 µM (active). The concentration at half-maximal activity (AC50) in [11] was 91.3 µM (active); in [12] it was 89.6 µM (active); with CYP2C8 (gene 1558) it was 83.6 µM (active); with CYP2C9 (gene 1559), 83.7 µM (active); with CYP2E1 (gene 1571), 46.7 µM (active); in the assay with CYP4A11 (gene 1579) it was 70.4 µM (active). Besides, in [13], the AC50 is 11.4 µM (active). For the same molecule, the call (in [2]; in assay [4]; with BCL2L11 (gene 10018); in assay [7]; in the assay with Caspase-3 (Homo sapiens); in [8]) was inactive.
Take `CC1=C(C(=O)Nc2ccccc2)SCCO1`: the call (in assay [1]; in assay [2]; in assay [3]; in assay [4]; in [5]; in the assay with BCL2L11 (gene 10018)) was inactive. For the same molecule, the outcome (in [6]; in assay [7]; with Caspase-3 (Homo sapiens); in assay [8]; in [10]; in [12]) was inactive. Further, the outcome (with CYP2C8 (gene 1558); with CYP2C9 (gene 1559); in the assay with CYP4A11 (gene 1579); in assay [13]) was inactive. Also, the AC50 in assay [9] is 50 µM (active); in assay [11], 45 µM (active); in the assay with CYP2E1 (gene 1571) it was 74.5 µM (active).
On to `N#Cc1cc(Br)c(O)c(Br)c1`, for which the concentration at half-maximal activity (AC50) in [1] is 8.91 µM (active); in assay [4] it was 6.14 µM (active); in assay [5], 13.9 µM (active); in the assay with BCL2L11 (gene 10018), 10.4 µM (active); in assay [6], 10 µM (active); with Caspase-3 (Homo sapiens), 7.76 µM (active). The half-maximal activity concentration (AC50) in [9] is 12.9 µM (active); in assay [10] it was 23.6 µM (active); in assay [11] it was 9.97 µM (active); in assay [12], 13.9 µM (active); in the assay with CYP2C8 (gene 1558), 25.3 µM (active); in the assay with CYP2C9 (gene 1559), 14.4 µM (active). Besides, the concentration at half-maximal activity (AC50) was 17.1 µM (active) in the assay with CYP2E1 (gene 1571), 26.6 µM (active) with CYP4A11 (gene 1579) and 16.1 µM (active) in assay [13]. For the same molecule, the molecule was called inactive in assay [2], in assay [3], in assay [7] and in assay [8].

As a reminder, the AC50 is the concentration giving half of the maximal activity seen.
